Measurements: PubChem BioAssay AID651871 (Sanford-Burnham Center for Chemical Genomics, 2012)

System: H9c2
Assay: cardiomyocyte survival under oxidative or metabolic stress – cell-based, panel, H9c2 and HL-1, ATP luminescence, set 2, SAR follow-up (AID 651871);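 further: cells exposed to stressor for 2 h before ATP readout; reference of the scale not given here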
Settings: H9c2/HL-1 cardiomyocytes, H2O2 oxidative stress, with H2O2, run 2, at 39.5 µM (top of the series)

Question: `COc1ccc2c(c1OC)C(=O)N1c3ccccc3C(=O)N(Cc3cccc(Cl)c3Cl)C21` (stereo unspecified) was tested. Which activity (protection/inhibition) did it give?
Answer: The activity (protection/inhibition) was 48.1%.
